Assay: HepG2 cell viability effects, profiling panel, calcein-AM fluorescence, 48 h, basal (AID 1164); further: test concentration not given here
Details: higher = more signal

Row | SMILES | z-score
1 | NC(=O)NCC#Cc1ccc2c(c1)[C@]1(C(=O)N2)[C@H](C(=O)N2CCN(c3ncccn3)CC2)[C@H]2C(=O)O[C@H](c3ccccc3)[C@H](c3ccccc3)N2[C@@H]1c1ccc(O)cc1 | -0.388
2 | COc1ccc(C#Cc2ccc3c(c2)[C@]2(C(=O)N3)[C@H](c3ccc(O)cc3)N3[C@H](c4ccccc4)[C@H](c4ccccc4)OC(=O)[C@H]3[C@@H]2C(=O)Nc2nc3ccccc3s2)cc1 | -0.0578
3 | COCCCNC(=O)[C@@]1(Sc2ccc(C)cc2)CC(=O)N(C2Cc3ccccc3C2)[C@@H]1c1ccc(CO)cc1 | -0.603
4 | CCC1=C2CN(Cc3ccccc3)[C@@H](C(=O)Cc3ccccc3)C2C=CCC1 (stereo partly specified) | -0.342
5 | CCOC(=O)C1=C[C@@H](C(C)(C)C)N(S(=O)(=O)c2ccc(C)cc2)[C@H]1c1cccc2ccccc12 | -1.62
6 | C=CCC(OC(C)=O)[C@@H]1[C@@H](N(Cc2cc3ccccc3o2)C(=O)Cc2ccc(F)cc2)c2cc(OCCCO)ccc2N1C(=O)Cc1ccc2ccccc2c1 (stereo partly specified) | 0.766
7 | COC(=O)[C@@]1(Cc2ccc(OC)cc2)[C@H]2c3cc(C(=O)N4CCCC4)n(CCc4c[nH]c5ccc(OC)cc45)c3C[C@H]2CN1C(=O)c1ccccc1 | -0.636
8 | COC(=O)[C@@]1(Cc2ccc(OC)cc2)[C@H]2c3cc(C(=O)N(C)C)n(Cc4ccc(C)o4)c3C[C@H]2CN1C(=O)c1ccccc1 | 0.81
9 | CC(C)c1ccc(NN2C(C(O)c3ccc(F)cc3)C=CC3C(=O)N(c4ccccc4)C(=O)C32)cc1 (stereo unspecified) | 0.747
10 | COc1cc2c(cc1O)C(C1CC1)N(C)CC2 (stereo unspecified) | 0.575
11 | CCCCN1CC=CC23O[C@@H]4/C=C\CCCOC(=O)C4[C@H]2C(=O)N(CCO)[C@@H]3C1=O (stereo partly specified) | -0.0509
12 | COCCCNC(=O)[C@@]1(CCC(=O)OC(C)(C)C)N=C(c2ccc(OCCCO)cc2)O[C@H]1c1ccccc1N=[N+]=[N-] | 0.977
13 | CS(=O)(=O)CCOC(=O)C1=CC(c2ccc(CO)cc2)=CC(C2CC2)N(Cc2sc3ccccc3c2Cl)C=C1C(=O)OCCS(C)(=O)=O (stereo unspecified) | 0.0312
14 | COCCOC(=O)N1C(=O)[C@@]2(c3ccccc31)[C@H](C(=O)NC[C@H](O)c1ccccc1)[C@H]1C(=O)O[C@H](c3ccccc3)[C@H](c3ccccc3)N1[C@@H]2c1ccc(O)cc1 | -0.921
15 | CN(C)C(=O)[C@]1(Cc2ccccc2CN=[N+]=[N-])N=C(c2ccc(OCCCO)cc2)O[C@@H]1c1ccccc1 | -1.65
16 | COc1cc(OC)c(C(O)C2C=CC3C(=O)N(Cc4ccccc4)C(=O)C3N2n2cnnc2)cc1Br (stereo unspecified) | -0.161
17 | C=C[C@H](C)[C@H](OC(=O)Nc1ccc(SC)cc1)c1ccc(OCCO)cc1 | -0.47
18 | CCOC(=O)C1=C[C@@H](C(C)C)N(S(=O)(=O)c2ccc(C)cc2)[C@H]1c1ccc(C(F)(F)F)cc1 | -1.53

Row | SMILES | z-score
19 | CCOC(=O)C[C@H]1[C@H](OC(=O)c2ccc(-c3ccccc3)cc2)[C@@H](NC(=O)CC(C)C)c2cc(OCCCO)ccc2N1C(=O)c1ccc2ccccc2n1 | 0.627
20 | COc1cccc(C)c1NC(=O)O[C@H]1[C@H](OC(=O)Nc2ccccc2-c2ccccc2)[C@H](OC(=O)Nc2ccccc2-c2ccccc2)[C@@H](OC)O[C@@H]1CO | 0.56
21 | C=C(COC)C(=O)CC[C@@H](OC(C)=O)c1cccc(OCCO)c1 | -0.4
22 | C=CCNC(=O)[C@@H]1[C@H]2C(=O)O[C@H](c3ccccc3)[C@H](c3ccccc3)N2[C@H](c2ccc(OCCO)cc2)[C@@]12C(=O)N(C(=O)OCCOC)c1ccc(C#Cc3ccc(OC)cc3)cc12 | -0.834
23 | CCCNC(=O)[C@@]1(C)c2ccccc2C(=O)N(c2ccc(C)cn2)[C@H]1c1ccc(CO)cc1 | -0.146
24 | CC(=O)NCCCC[C@@H]1NC(=O)[C@@H]2C[C@H](C(=O)NCCCCCN)[C@H](c3ccc(O)cc3)N2C1=O | -0.512
25 | CC1CC/C=C\[C@H]2OC34C=CCN(Cc5ccccc5)C(=O)[C@H]3N(C(CO)C(C)C)C(=O)[C@@H]4C2C(=O)O1 (stereo partly specified) | 0.539
26 | COc1ccc(CCNC(=O)[C@@]2(c3ccc([N+](=O)[O-])cc3)CC(=O)N(C3CCCCC3)[C@@H]2c2ccc(CO)cc2)cc1 | 1.12
27 | C=CCC(OC(C)=O)[C@@H]1[C@@H](N(Cc2cccc3ccccc23)C(=O)Cc2ccc(OC)cc2)c2cc(OCCCO)ccc2N1C(=O)c1ccc(-c2ccccc2)cc1 (stereo partly specified) | 0.256
28 | COc1ccc([Si](C)(C)[C@@H]2[C@@H](CCO)O[C@]3(C(=O)N(Cc4ccccc4)c4ccc(NC(=O)[C@H](C)O)cc43)[C@H]2C)cc1 | -4.61
29 | [N-]=[N+]=Nc1ccccc1[C@@H]1OC(c2ccc(OCCCO)cc2)=N[C@]1(Cc1ccccc1)C(=O)O | 0.547
30 | COc1ccc([C@H]2OC[C@@H]3C[C@H](Cc4ccccc4)C(=O)N32)cc1 | -0.459
31 | CC(C)N1CC=CC23O[C@@H]4C=CCCOC(=O)C4[C@H]2C(=O)N(CCCO)[C@@H]3C1=O (stereo partly specified) | 0.292
32 | COc1ccc([Si](C)(C)[C@@H]2[C@@H](CCO)O[C@]3(C(=O)N(Cc4cccc(NC(=O)[C@H](C)O)c4)c4ccccc43)[C@H]2C)cc1 | -4.53
33 | NCCCCCNC(=O)[C@@H]1C[C@@H]2C(=O)N[C@@H](CCCCN)C(=O)N2[C@@H]1c1ccc(O)cc1 | 0.131
34 | C=CCN1Cc2ccccc2[C@@H]2OC(c3ccc(OCCCO)cc3)=N[C@]2(CC=C)C1=O | 0.274
35 | C=CCNC(=O)[C@@H]1[C@H]2C(=O)O[C@H](c3ccccc3)[C@H](c3ccccc3)N2[C@H](c2ccccc2OCCO)[C@@]12C(=O)N(C(=O)OCCOC)c1ccc(C#CC3(O)CCCCCC3)cc12 | -1.27
36 | CC(C)N1C(=O)c2ccccc2[C@@H](C(=O)NCCN2CCOCC2)[C@@H]1c1ccc(CO)cc1 | 0.135

— PubChem BioAssay
